Source: PubChem BioAssay AID1458 (National Center for Advancing Translational Sciences (NCATS), 2008)
The whole screen tested about 210,000 compounds, of which about 5,900 (2.8%) were called active. Not shown: some 5% with an inconclusive outcome. The call rests on the fitted dose curve; in most records, active means well fitted activation curve with a large enough effect; inconclusive means small, poorly fitted or top-dose-only effect; inactive means no such curve, though single readings can be large or run the other way. For the sample, actives were picked, then their nearest neighbours and some compounds at random.

Test: qHTS Assay for Enhancers of SMN2 Splice Variant Expression; further: nearly all actives have a fitted effect of over 55% in size; on activity change, positive = activation: % of control where 0% means no effect
Settings: HEK293 SMN2-luciferase splicing reporter, luminescence, 30-36 h; series mostly up to 46.1 µM; activity change, positive = activation: at the top concentration
Description: NIH Chemical Genomics Center [NCGC] NIH Molecular Libraries Probe Production centers Network [MLPCN] MLPCN Grant: R03 MH084179-01 Assay Submitter (PI): Elliot Androphy NCGC Assay Overview: Spinal muscular atrophy (SMA) is caused by insufficient levels of the survival motor neuron protein SMN. The SMN locus on chromosome 5q13 contains two inverted copies of SMN called SMN1 and SMN2 which are 99% identical at the amino acid level. SMN1 is a fully functional protein and SMN2 skips exon 7 90% of the time. Skipping of exon 7 produces non-functional protein product. 10% of the SMN2 protein includes exon 7 and is fully functional. In the SMA disease state, mutations in the SMN1 locus are the cause of the disease state. Because only 10% of SMN2 is of the fully functional form, it is not sufficient to overcome the deficiency produced by the loss of the SMN1 product. A therapy that either increase the amount of SMN2 product made or to increase the inclusion of exon 7 has been proposed for the treatment of SMA. We have designed an assay to identify small molecules that can increase the amount of functional SMN2 product by appending a luciferase reporter gene after the native SMN2 gene, such that inclusion of exon 7 in the expressed product places the luciferase sequence in frame, thus generating functional luciferase enzyme.
NCGC Assay Protocol Summary: This screen utilizes a luciferase reporter gene assay, combining the promoter and splicing based cassettes in tandem with the major portion of the native SMN2 cDNA, and then transfected into HEK293 cells. Compounds that increase luciferase signal presumably enhance expression of the functional SMN2 splice variant. Passaging media contained DMEM w/ glutamax (+phenol red) 10% FCS, 1x pen/strep, 200 ug/ml hygro, 1x sodium pyruvate. Assay media contained DMEM w/ glutamax (-phenol red) 10% FCS, 1x pen strep, 1x pyruvate Sequence, Parameter, Value, Description (1) Cells, […], 2000 cells/well, 1536 TC treated White solid bottom plate (2) Time, 10-12 hours, 37C 5% CO2 (3) Compound, 23 nl, MLSMR Library (4) Control Compound, 23 nL, Sodium butyrate st 4.5mM (final) conc (5) Time, 30-36 hours, 37C 5% CO2 (6) Reagent, 3 ul, One Glo (TM) from Promega (7) Time, 5-15 minutes, Room temp (8) Detector, Viewlux: luminescent read, 60 second integration, high speed 2x binning Keywords: Spinal muscular atrophy, SMA, SMN2, high throughput screening, MLSMR, MLPCN, NIH Roadmap, qHTS and NCGC
Potency means the concentration at half of the fitted maximal effect.

Row | Structure (SMILES) | Potency | activity change, positive = activation
1 | NCC[Se][Se]CCN | – | -13.3% [at 9.22 µM] (inactive)
2 | Cc1ncoc1C(=O)NCCC(c1ccccc1)c1ccccc1 | – | -50.5% (inactive)
3 | CCCCCCCCCc1ccc(OCCOCCOCCOCCOCCOCCOCCOCCOCCO)cc1 | – | -96.9% (inactive)
4 | CC(C)=CCC[C@]1(C)[C@@H](CC=C(C)C)C[C@@]2(CC=C(C)C)C(=O)[C@]1(C(=O)C(C)C)C(=O)C(CC=C(C)C)=C2O | – | -64.9% (inactive)
5 | CC(=O)Oc1ccccc1C(=O)Nc1ncc([N+](=O)[O-])s1 | 12.6 µM (active) | –
6 | CC(C)(C)c1ccc(OC(=O)N2CCCCC2)cc1 | 12.6 µM (active) | –
7 | O=C(OCC1O[C@@H](OC(=O)c2cc(O)c(O)c(O)c2)[C@@H](OC(=O)c2cc(O)c(O)c(O)c2)[C@@H](OC(=O)c2cc(O)c(O)c(O)c2)[C@@H]1OC(=O)c1cc(O)c(O)c(O)c1)c1cc(O)c(O)c(O)c1 (stereo not given in full) | – | -42.8% (inactive)
8 | C[N+](C)(C)CCOP(=O)([O-])OC[C@H](O)CO | – | -39.5% (inactive)
9 | Cn1c(=O)oc2cc(S(=O)(=O)N3CCC(C(=O)Nc4ccc(OC(F)(F)F)cc4)CC3)ccc21 | – | -41.6% (inactive)
10 | O=C(Nc1cccc(F)c1)N1CC[C@@]2(CCCN(C(=O)Oc3ccccc3)C2)C1 | – | -46.3% (inactive)
11 | CO[C@@H]1C[C@@H](C[C@H]2CC[C@H](C)[C@@H]([C@@H](C)C(=O)O)O2)O[C@]2(O[C@](C)([C@H]3CC[C@@](C)(C4OC([C@H]5O[C@@](O)(CO)[C@H](C)C[C@@H]5C)C[C@@H]4C)O3)C[C@H]2C)[C@@H]1C (stereo not given in full) | – | -100% (inactive)
12 | CC(C)(C)C(O)(CCc1ccc(Cl)cc1)Cn1cncn1 (stereo not given) | – | 9.38% (inactive)
13 | O=C(Nc1cccc(OC(=O)N2CCCCC2)c1)N1CCOCC1 | – | -21.1% (inactive)
14 | N#CC(C#N)=Cc1cc(O)c(O)c([N+](=O)[O-])c1 | – | 8.15% (inactive)
15 | CC(C)Oc1ccc(NC(=O)c2cc3ccccc3o2)cc1 | 2.51 µM (active) | –
16 | O=C(OCC(=O)c1cccs1)C1=COCCO1 | 14.1 µM (active) | –
17 | c1ccc(Cc2nn3c(Cn4cnc5ccccc54)nnc3s2)cc1 | – | -70.4% (inactive)
18 | CC(=O)c1c(O)c(C)c(O)c(Cc2c(O)c3c(c(C(=O)/C=C/c4ccccc4)c2O)OC(C)(C)C=C3)c1O | inactive | –
19 | COc1cccc(C(=O)Nc2ccc(-c3cc(C(F)(F)F)nn3-c3ccccc3)cc2)c1 | – | -70.6% (inactive)
20 | CC[C@]1([C@H]2O[C@@H]([C@@H]3O[C@](O)(CO)[C@@H](C)C[C@H]3C)C[C@H]2C)CC[C@@H]([C@]2(C)CC[C@@]3(C[C@@H](O)[C@@H](C)[C@@H]([C@H](C)[C@H](OC)[C@H](C)C(=O)O)O3)O2)O1 | – | -29.3% [at 20.6 µM] (inactive)
